Rows were chosen to be rich in hits. Some 20% of all compounds tested hit in one or more screens of this group.
CHX counter: Cycloheximide Counterscreen for Small Molecule Inhibitors of Shiga Toxin; cell reporter, cycloheximide protein synthesis inhibition counterscreen; max response, %; actives 12% (n = 300,000); AID 2314, 2010; in the data active = max response mostly above about 13%, no sharp cut-off; inactive = mostly below about 14%; also: read at 38.3 µM for the half of the compounds with a filed dose; 0% is about no effect
Pf growth 96h: Primary qHTS for delayed death inhibitors of the malarial parasite plastid, 96 hour incubation; P. falciparum luciferase reporter growth, 96 h; Potency, µM (highest dose often 28.7 µM), for the others: at the highest dose activity change, negative = inhibition, actives largely listed as inhibitors; actives 6.9% (n = 320,000); AID 504834, 2011; also: potency is read from the fitted curve at half-maximal effect; % is scaled to controls: 0 for no effect and ±100 for the full control effect
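Luminescence readout: decreased luciferase signal marks inhibited growth of reporter-expressing P. falciparum in infected red cells (2% hematocrit, 0.05% parasitemia final), exposed to compound two generations (96 h, 37 C, 5% CO2).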
Shiga inhibitor: A qHTS for Small Molecule Inhibitors of Shiga Toxin | Vero cells, Shiga toxin protein synthesis inhibition reporter | inhibition, % at 38.7 µM | actives 9.2% (n = 290,000) | AID 2315, 2010; in the data active = inhibition mostly above about 28%, no sharp cut-off; inactive = mostly below about 43%; also: 0% is about no effect
Pf growth 48h: Primary qHTS for delayed death inhibitors of the malarial parasite plastid, 48 hour incubation. Potency, µM (highest dose often 28.7 µM), for inactives: top-dose activity change, negative = inhibition, hits mostly inhibitors. P. falciparum luciferase growth in erythrocytes, 48 h. actives 5.9% (n = 310,000); also: potency is read from the fitted curve at half-maximal effect; % is scaled to controls: 0 for no effect and ±100 for the full control effect
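In quantitative HTS format, infected erythrocytes bearing luciferase-reporter parasites were treated for a single generation at 37 C. Luminescence after adding detection reagent served as the growth measure.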
HCMV antiviral: qHTS Assay for inhibitors of the human cytomegalovirus (HCMV). activity change, negative = inhibition, % at 57.5 µM. AID 1259415, 2018. actives 4.5% (n = 410,000). HFF cells, HCMV-luciferase reporter, 72 h; hits give low values; in the data active = activity change below about -60%; inconclusive = no clear call, values can overlap the other calls; inactive = above about -39%; also: % is scaled to controls: 0 for no effect and ±100 for the full control effect
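Luciferase read-out from HCMV-luciferase-infected HFFs (MOI 1 PFU/cell) 72 h post infection at 37C; compounds added after 16 h cell attachment; activity normalized between buffer-only basal and Salinomycin (10uM) inhibitor controls.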
* = called active by the depositor; ! = a repeat was not active; [ ] = remark or other dose. Unless noted, calls follow the shape of the dose curve; as a rule, active = well fitted inhibition curve with a large enough effect; inconclusive = small, poorly fitted or top-dose-only effect, or another doubt; inactive = no such curve, though single readings can be large or run the other way.

How did CC(NC(=O)C1CCN(S(=O)(=O)c2cccc3cccnc23)CC1)c1ccccc1 (stereo not drawn) do in these assays?
CHX counter: -5; Pf growth 96h: 29%; Shiga inhibitor: 14; Pf growth 48h: -18%; HCMV antiviral: 15

How did Cc1ccccc1-c1nnnn1C1CCS(=O)(=O)C1 (stereo not drawn) do in these assays?
CHX counter: -3; Pf growth 96h: -11%; Shiga inhibitor: -16; Pf growth 48h: 12%; HCMV antiviral: -67*

Results for CC(C)CCNC(=O)c1ccc(Cn2c(SCC(N)=O)nc3ccccc3c2=O)cc1 ?
HCMV antiviral: -23

What do the screens show for `N#Cc1cc(C#N)c(N2CCN(c3ccccn3)CC2)nc1N`?
CHX counter: 44*; Pf growth 96h: 98%; Shiga inhibitor: 60*; Pf growth 48h: -4%; HCMV antiviral: 89

What do the screens show for `O=C(COc1ccc2ccccc2c1Br)N1CCCCC1`?
CHX counter: 62*; Pf growth 96h: 16%; Shiga inhibitor: 89*; Pf growth 48h: 88%

Results for CCCC(C(=O)NC1CCCC1)N(Cc1ccc(F)cc1)C(=O)c1snc(C(N)=O)c1N (stereo not drawn) ?
CHX counter: -4; Pf growth 96h: inconclusive; Shiga inhibitor: -8; Pf growth 48h: inconclusive; HCMV antiviral: 42

How did CCCC(C(=O)NC1CCCC1)N(Cc1ccc2c(c1)OCO2)C(=O)c1snc(C(N)=O)c1N (stereo not drawn) do in these assays?
CHX counter: -2; Pf growth 96h: 9.3µM*; Shiga inhibitor: -9; HCMV antiviral: inconclusive

Results for CCc1ccccc1NC(=O)C1CCN(C(=O)N2CC(C)Oc3ccc(Cl)cc32)CC1 (stereo not drawn) ?
HCMV antiviral: 0

Results for COc1cccc(C(=O)Nc2ccccc2-c2nnc(-c3ccc(C(C)(C)C)cc3)o2)c1 ?
HCMV antiviral: -8

Results for COc1ccc(CCNC(=O)c2cc3c(=O)n4cccc(C)c4nc3n(CCCN3CCOCC3)c2=N)cc1 ?
CHX counter: -3; Pf growth 96h: inconclusive; Shiga inhibitor: -4; Pf growth 48h: inconclusive; HCMV antiviral: -95*

Results for CCCC(=O)NCCc1nc2ccccc2n1Cc1c(F)cccc1Cl ?
HCMV antiviral: -24

How did CN(Cc1ccccc1)C(=O)CCNS(=O)(=O)c1ccc2c(c1)oc(=O)n2C do in these assays?
CHX counter: -3; Pf growth 96h: inconclusive; Shiga inhibitor: -16; Pf growth 48h: -12%; HCMV antiviral: 29

What do the screens show for `CCOc1ccc(NC(=S)Nc2ccc(F)cc2)cc1`?
CHX counter: 4; Pf growth 96h: -21%; Pf growth 48h: 22%; HCMV antiviral: -19

Results for COc1ccc2[nH]c3c(c2c1)CCN1C(=O)C(CC(=O)NCCc2ccccn2)C[C@H](C(=O)N2CCCCC2)[C@@]31C (stereo partly drawn) ?
HCMV antiviral: 0

What do the screens show for `O=C(Oc1ccc2ccccc2c1Br)N1CCCCCC1`?
CHX counter: 36*; Pf growth 96h: inactive; Shiga inhibitor: 117*; Pf growth 48h: 1%; HCMV antiviral: -82*

How did CCOc1ccc(CC(=N)C2=C(O)CC(C)(C)CC2=O)cc1OCC do in these assays?
CHX counter: -4; Pf growth 96h: inconclusive; Shiga inhibitor: -3; Pf growth 48h: 1%; HCMV antiviral: -6

How did CCC(CC)c1nnc(NC(=O)c2cccnc2SC)s1 do in these assays?
CHX counter: -2; Pf growth 96h: 1%; Shiga inhibitor: -7; Pf growth 48h: 0%; HCMV antiviral: -33

Results for CCc1ccc(OCC(=O)NC(NC(=S)Nc2ccccc2C)C(Cl)(Cl)Cl)cc1 (stereo not drawn) ?
CHX counter: -5; Pf growth 96h: inconclusive; Shiga inhibitor: -6; Pf growth 48h: inconclusive; HCMV antiviral: inconclusive

What do the screens show for `Cc1ccc(CNC(=O)c2ccc(NC(=O)C3=CSCCO3)cc2)cc1`?
CHX counter: 15; Pf growth 96h: -16%; Shiga inhibitor: 28*; Pf growth 48h: 14%; HCMV antiviral: 2

What do the screens show for `CC(=O)Nc1cccc(/C(C)=N/NS(=O)(=O)c2ccc(C)cc2)c1`?
CHX counter: -2; Pf growth 96h: 62%[1.15 µM]; Shiga inhibitor: 18; Pf growth 48h: 32%; HCMV antiviral: -39

How did COc1cc2c(OC(C)=O)c3c(c(-c4ccc5c(c4)OCO5)c2cc1OC)C(=O)OC3 do in these assays?
CHX counter: -3; Pf growth 96h: inconclusive; Shiga inhibitor: -6; Pf growth 48h: 0%; HCMV antiviral: -93*

Bioassay records (PubChem)
